Reference: PubChem BioAssay (Tox21)
Several values for one entry are separate records, joined by “and”; a condition that tells them apart may be missing. Identical values can stand only once. Inconclusive results are not listed. More than one record can exist for a structure, and the calls need not agree. Activity calls are given as the source filed them. Unless noted, calls follow the shape of the dose curve; as a rule, active = well fitted curve in the direction sought with a large enough effect in the repeat runs; inconclusive = weak or mixed curves; inactive = no such curve, though single readings can be large; an effect the other way counts as inactive or inconclusive.

What was measured:
[1] = qHTS RealTime-Glo MT Cell Viability Assay in HEK293 cells - 24 hour (AID 1224886); also: top concentration of the series differs between compounds; nearly all actives have a fitted effect of over 50% in size
Procedure, shortened: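 Homogeneous bioluminescent viability format in HEK293 cells (600 cells/well). Following 5 h at 37 C/5% CO2, 23 nL compound was pintooled; the signal was measured repeatedly during 40 h incubation.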

[2] = qHTS RealTime-Glo MT Cell Viability Assay in HEK293 cells - 8 hour (AID 1224887); also: top concentration of the series differs between compounds; nearly all actives have a fitted effect of over 50% in size
Procedure, shortened: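 HEK293 cells mixed with RealTime-Glo reagents (NanoLuc plus cell-permeant prosubstrate) at 600 cells/well, preincubated 5 h at 37 C/5% CO2, then given 23 nL compound in DMSO. Nonlytic luminescence from viable cells was read at 0, 8, 16, 24, 32 and 40 h.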

[3] = A CellTox Green Cytotoxicity Assay to monitor cytotoxicity in HEK293 cells - 16 hour (AID 1224888); also: nearly all actives have a fitted effect of over 35% in size
Procedure, shortened: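 HEK293 cells premixed with CellTox Green dye were seeded at 600 cells/well and left 5 h at 37 C/5% CO2 before pin transfer of 23 nL compound in DMSO. Fluorescence from dye bound to dead-cell DNA was read during 40 h treatment.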

[4] = qHTS RealTime-Glo MT Cell Viability Assay in HepG2 cells - 0 hour (AID 1224889); also: nearly all actives have a fitted effect of over 50% in size; also: potency is read from the fitted curve at half-maximal effect
Procedure, shortened: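 Cell number in HepG2 cultures estimated from NanoLuc luminescence generated by metabolic reduction of a prosubstrate by living cells. The homogeneous, nonlytic format allowed repeated reads at 0, 8, 16, 24, 32 and 40 h of compound exposure.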

[5] = A CellTox Green Cytotoxicity Assay to monitor cytotoxicity in HepG2 cells - 8 hour (AID 1224890); also: nearly all actives have a fitted effect of over 45% in size
Procedure, shortened: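 HepG2 cells were seeded together with the CellTox Green dye at 600 cells/well, left 5 h at 37 C/5% CO2, then given compounds in DMSO. Fluorescence from dye bound to dead-cell DNA was read repeatedly over 40 h of treatment at 37 C.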

[6] = qHTS assay to identify small molecule antagonists of the estrogen receptor alpha (ER-alpha) signaling pathway using the BG1 cell line in the presence of 0.1 nM 17-beta-estradiol - cell viability counter screen (AID 1259241); also: nearly all actives have a fitted effect of over 40% in size
Procedure, shortened: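 Estradiol-stimulated (0.1 nM) VM7Luc4E2 cells exposed to compounds 22 hr; viability measured by fluorescence of cleaved CellTiter-Fluor substrate after 30 min.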

[7] = qHTS assay to identify small molecule antagonists of the androgen receptor (AR) signaling pathway using the MDA cell line in the presence of 0.5 nM R1881 - cell viability counter screen (AID 1259242); also: nearly all actives have a fitted effect of over 45% in size
Procedure, shortened: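 MDA-kb2 cells (human breast carcinoma, stably carrying MMTV-luciferase reporter) were exposed to compounds with 0.5 nM R1881 (final) for 16 hr at 37C, 0% CO2; viability then read as live-cell protease fluorescence (CellTiter-Fluor, 30 min) in the same wells.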

[8] = biological target: Estrogen receptor (Homo sapiens) (UniProt P03372); test: qHTS assay to identify small molecule antagonists of the estrogen receptor alpha (ER-alpha) signaling pathway using the BG1 cell line in the presence of 0.1 nM 17-beta-estradiol (AID 1259244); also: nearly all actives have a fitted effect of over 50% in size
Procedure, shortened: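 VM7Luc4E2 cells (endogenous full-length ER-alpha, stable 4xERE-luciferase) were grown 5 days in phenol red-free medium with charcoal-stripped FBS, then exposed 22 h at 37C to compounds plus 0.1 nM (final) 17beta-estradiol; ONE-Glo luminescence read-out.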

[9] = qHTS assay to identify small molecule phospholipidosis (PLD) inducers (AID 1259344; active = well fitted curve in the direction sought with a large enough effect; an effect the other way counts as inactive or inconclusive)
Procedure, shortened: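 HepG2 cells, 900/well, treated with compound plus LipidTOX Red for 24 h at 37 C; amiodarone positive and DMSO negative controls. Fixed with paraformaldehyde/Hoechst, then high-content imaging scored LipidTOX pit count and integrated intensity per well and per cell.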

[10] = qHTS assay to identify small molecule HDAC inhibitors (AID 1259364); also: nearly all actives have a fitted effect of over 45% in size; also: potency is read from the fitted curve at half-maximal effect; as to activity change, negative = inhibition: top concentration of the series differs between compounds
Procedure, shortened: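 Wild-type HCT-116 cells were plated overnight, exposed to compounds for 2 h at 37 °C, then given HDAC-Glo class I/II luminogenic reagent for 30 min at room temperature before luminescence was read.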

[11] = qHTS assay to identify small molecule HDAC inhibitors - cell viability counter screen (AID 1259365)
Procedure, shortened: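 After overnight seeding at 1,500 cells per well, wild-type HCT-116 cultures took up compounds in DMSO for 2hr at 37 C. Viable cell content came from luminescence with CellTiter-Glo.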

[12] = qHTS assay to identify small molecule agonists of the sonic hedgehog signaling (Shh) pathway - cell viability counter screen (AID 1259366); also: nearly all actives have a fitted effect of over 50% in size; also: potency is read from the fitted curve at half-maximal effect
Procedure, shortened: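 Same-well cytotoxicity read. Gli1-Luc reporter 3T3 cells; compounds 24hr, 37C/5% CO2; CellTiter-Fluor fluorescence.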

[13] = qHTS assay to identify small molecule antagonists of the sonic hedgehog signaling (Shh) pathway - cell viability counter screen (AID 1259367); also: nearly all actives have a fitted effect of over 55% in size; also: potency is read from the fitted curve at half-maximal effect
Procedure, shortened: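 NIH/3T3-derived Gli1-Luc reporter cells, 2,000/well, plated 4 hr before compound addition, then stimulated with conditioned medium for 24 hr at 37C. Viability measured in the same wells by CellTiter-Fluor fluorescence, reagent added at 23 hr for 1 hr.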

[14] = qHTS assay to identify small molecule agonists of the sonic hedgehog signaling (Shh) pathway (AID 1259368; calls by dose curve; also: series mostly up to about 92 µM; nearly all actives have a fitted effect of over 15% in size)
Procedure, shortened: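 NIH/3T3-derived 3T3Gli1-Luc cells carrying a stably integrated Gli1 response element–firefly luciferase reporter were plated, left 4 hr at 37 C, then given compounds in DMSO for 24 hr. Luminescence was read 30 min after adding luciferase reagent.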

[15] = qHTS assay to identify small molecule antagonists of the sonic hedgehog signaling (Shh) pathway (AID 1259369; calls by dose curve; also: nearly all actives have a fitted effect of over 45% in size)
Procedure, shortened: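 NIH/3T3-derived 3T3Gli1-Luc cells with stably integrated Gli1-Luc reporter were preincubated 4hr at 37 C, then given compounds in DMSO plus Shh conditioned medium and incubated 24hr. Firefly luciferase luminescence read after 30min reagent at room temperature.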

[16] = biological target: Estrogen receptor beta (Homo sapiens) (UniProt Q92731); test: qHTS assay to identify small molecule agonists of the estrogen receptor beta (ER-beta) signaling pathway (AID 1259377; active = well fitted activation curve with a large enough effect in the signal ratio in the repeat runs, not every such curve was filed as active; the % refers to the signal ratio)
Procedure, shortened: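 Read-out: beta-lactamase FRET fluorescence. Cell line: ER-beta-UAS-bla HEK293T in 2% charcoal-stripped FBS. Exposure: 16 hr at 37C. Substrate step: 2 h at room temperature.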

[17] = biological target: Estrogen receptor beta (Homo sapiens) (UniProt Q92731); test: qHTS assay to identify small molecule antagonists of the estrogen receptor beta (ER-beta) signaling pathway (AID 1259378; active = well fitted inhibition curve with a large enough effect in the signal ratio in the repeat runs, not every such curve was filed as active; the % refers to the signal ratio)
Procedure, shortened: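 ER-beta-UAS-bla HEK293T cells in 2% charcoal-stripped FBS medium treated with compound plus 1nM final 17-beta-estradiol for 16 hr at 37C. Beta-lactamase reporter read by FRET substrate fluorescence after 2 hours at room temperature.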

[18] = qHTS assay to identify small molecule agonists of the androgen receptor (AR) signaling pathway in the presence of an antagonist - cell viability counter screen (AID 1259379); also: series mostly up to about 92 µM; nearly all actives have a fitted effect of over 25% in size
Procedure, shortened: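 MDA-kb2 human breast carcinoma cells (stable MMTV-luciferase, AR/GR responsive) were seeded 3,000 cells/well, pre-incubated 5 hr at 37C without CO2, then given 3.0uM nilutamide and compounds at 15 concentrations for 16 hr. Viability was read by CellTiter-Fluor fluorescence.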

[19] = qHTS assay to identify small molecule agonists of the estrogen receptor beta (ER-beta) signaling pathway - cell viability counter screen (AID 1259380); also: nearly all actives have a fitted effect of over 30% in size; also: potency is read from the fitted curve at half-maximal effect
Procedure, shortened: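 ER-beta-UAS-bla HEK293T cells in medium with 2% charcoal-stripped FBS were preincubated 6 hr at 37C, dosed with compound in DMSO for 16 hr, then after the bla read, CellTiter-Glo was added for 30 min at room temperature; luminescence recorded.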
% is scaled to controls: 0 for no effect and ±100 for the full control effect.

Sequence of Estrogen receptor (Homo sapiens) (P03372 whole entry, looked up): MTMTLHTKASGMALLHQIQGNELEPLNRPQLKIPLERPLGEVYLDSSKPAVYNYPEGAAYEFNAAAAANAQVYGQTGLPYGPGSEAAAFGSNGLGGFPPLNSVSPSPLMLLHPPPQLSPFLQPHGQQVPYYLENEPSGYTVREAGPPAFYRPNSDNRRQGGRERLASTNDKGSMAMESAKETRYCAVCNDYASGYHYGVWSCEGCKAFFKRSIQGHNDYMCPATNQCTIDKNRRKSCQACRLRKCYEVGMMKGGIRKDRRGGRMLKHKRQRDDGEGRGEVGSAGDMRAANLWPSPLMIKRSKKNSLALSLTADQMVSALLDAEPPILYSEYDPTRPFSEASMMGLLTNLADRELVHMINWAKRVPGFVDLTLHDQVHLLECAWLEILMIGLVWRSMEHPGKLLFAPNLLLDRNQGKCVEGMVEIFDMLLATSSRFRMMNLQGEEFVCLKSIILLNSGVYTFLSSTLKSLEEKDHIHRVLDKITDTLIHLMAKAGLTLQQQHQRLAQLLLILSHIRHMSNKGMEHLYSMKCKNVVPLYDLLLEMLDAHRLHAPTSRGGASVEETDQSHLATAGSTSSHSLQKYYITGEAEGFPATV
Sequence of Estrogen receptor beta (Homo sapiens) (Q92731 whole entry, looked up): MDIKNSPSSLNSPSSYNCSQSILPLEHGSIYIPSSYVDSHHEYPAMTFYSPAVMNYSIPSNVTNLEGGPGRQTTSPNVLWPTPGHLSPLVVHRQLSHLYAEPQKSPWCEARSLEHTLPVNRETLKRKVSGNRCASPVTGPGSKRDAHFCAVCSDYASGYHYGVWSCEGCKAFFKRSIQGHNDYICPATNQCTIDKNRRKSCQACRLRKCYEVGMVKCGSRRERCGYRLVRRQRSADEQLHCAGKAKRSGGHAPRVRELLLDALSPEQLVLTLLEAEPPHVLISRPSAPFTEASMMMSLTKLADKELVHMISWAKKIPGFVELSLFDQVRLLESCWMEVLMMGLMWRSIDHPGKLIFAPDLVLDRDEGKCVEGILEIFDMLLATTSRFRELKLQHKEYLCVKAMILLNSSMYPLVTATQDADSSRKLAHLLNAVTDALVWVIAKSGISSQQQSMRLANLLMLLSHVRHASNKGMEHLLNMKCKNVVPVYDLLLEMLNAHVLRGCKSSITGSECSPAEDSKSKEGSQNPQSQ

C#CCN(C)Cc1ccccc1
inactive: Potency [1] | Potency [2] | outcome [3] | Potency [4] | Potency [5] | Potency [6] | outcome [7] | Potency [8] | outcome [9] | Potency [10] | outcome [11] | Potency [12] | Potency [13] | outcome [14] | Potency [15] | Potency [16] | Potency [17] | Potency [18] | Potency [19]

C[C@H]1C[C@@H]2[C@H]([C@@H](O)C[C@@]3(C)[C@H]2CC[C@]3(O)C(=O)CO)[C@@]2(C)C=CC(=O)C=C12
inactive: Potency [1] | Potency [2] | outcome [3] | Potency [5] | Potency [6] | outcome [7] | outcome [9] | Potency [10] | outcome [11] | Potency [12] | Potency [13] | Potency [15] | Potency [18] | Potency [19]
active: Potency [4] 871 nM and 1.9 µM

CCCSc1ccc2nc(NC(=O)OC)[nH]c2c1
inactive: Potency [1] | Potency [2] | outcome [3] | Potency [5] | Potency [6] | outcome [7] | outcome [9] | outcome [11] | Potency [12] | Potency [18] | Potency [19]
active: Potency [10] 6.11 µM and 10.6 µM | Potency [13] 2.17 µM

C=C(C)C(=O)OCCOCCOCCOC(=O)C(=C)C
inactive: Potency [1] | Potency [2] | outcome [3] | Potency [4] | Potency [5] | Potency [6] | outcome [7] | Potency [10] | outcome [11] | Potency [12] | Potency [13] | outcome [14] | Potency [18] | Potency [19]

O=C=NCCCCCCN=C=O
inactive: Potency [1] | Potency [2] | outcome [3] | Potency [4] | Potency [5] | Potency [6] | outcome [7] | Potency [8] | Potency [10] | outcome [11] | Potency [12] | Potency [13] | Potency [15] | Potency [16] | Potency [17] | Potency [18] | Potency [19]

NNc1nncc2ccccc12
inactive: activity change, negative = cytotoxicity [1] 2.63% [at 15.8 µM] | activity change, negative = cytotoxicity [2] 1.02% [at 15.8 µM] | outcome [3] | Potency [4] | Potency [5] | Potency [6] | outcome [7] | outcome [9] | activity change, negative = inhibition [10] -29.1% [at 19 µM] | outcome [11] | viability change, negative = cytotoxic [12] -0.875% [at 19 µM] | viability change, negative = cytotoxic [13] 1.95% [at 19 µM] | outcome [14] | Potency [15] | Potency [18] | activity change, negative = cytotoxicity [19] -0.605% [at 19 µM]
active: Potency [12] 48.6 µM | Potency [13] 61.1 µM | Potency [19] 21.7 µM
